Test [1] can be described thus: qHTS to identify inhibitors of the type 1 interferon - major histocompatibility complex class I in skeletal muscle: primary screen against the NCATS Pharmaceutical Collection (AID 1347407).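 Note: luminescence of HiBiT knocked into endogenous HLA-B as interferon-induced MHC class I level.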 The method, boiled down:
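A qHTS format is used: 8-point, 1:5 compound series with 46 uM top final concentration, applied alongside 4 ng/ml IFN-beta to HLA-B*08:01-HiBiT knock-in myoblasts. Luminescence is measured after 24 h treatment.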

The target in test [2] is Protein phosphatase 1D (Homo sapiens) (UniProt O15297). Nature of the test: RapidFire Mass Spectrometry qHTS Assay for Modulators of WT P53-Induced Phosphatase 1 (WIP1) (AID 1347424).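 Note: amount of dephosphorylated VEPPL-S-QETFS peptide product formed by WIP1; series mostly up to about 63 µM.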 The essentials: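 10 nM WIP1 + cpd, 1 h RT; + 2 uM VEPPL-pS-QETFS, 5 min RT; stop 0.5% formic acid; labelled product standard 1 uM; RapidFire MS. Buffer 50 mM Tris pH 7.5, 30 mM MgCl2, 1 mM TCEP.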
Chain of Protein phosphatase 1D (Homo sapiens) (O15297 whole entry, looked up): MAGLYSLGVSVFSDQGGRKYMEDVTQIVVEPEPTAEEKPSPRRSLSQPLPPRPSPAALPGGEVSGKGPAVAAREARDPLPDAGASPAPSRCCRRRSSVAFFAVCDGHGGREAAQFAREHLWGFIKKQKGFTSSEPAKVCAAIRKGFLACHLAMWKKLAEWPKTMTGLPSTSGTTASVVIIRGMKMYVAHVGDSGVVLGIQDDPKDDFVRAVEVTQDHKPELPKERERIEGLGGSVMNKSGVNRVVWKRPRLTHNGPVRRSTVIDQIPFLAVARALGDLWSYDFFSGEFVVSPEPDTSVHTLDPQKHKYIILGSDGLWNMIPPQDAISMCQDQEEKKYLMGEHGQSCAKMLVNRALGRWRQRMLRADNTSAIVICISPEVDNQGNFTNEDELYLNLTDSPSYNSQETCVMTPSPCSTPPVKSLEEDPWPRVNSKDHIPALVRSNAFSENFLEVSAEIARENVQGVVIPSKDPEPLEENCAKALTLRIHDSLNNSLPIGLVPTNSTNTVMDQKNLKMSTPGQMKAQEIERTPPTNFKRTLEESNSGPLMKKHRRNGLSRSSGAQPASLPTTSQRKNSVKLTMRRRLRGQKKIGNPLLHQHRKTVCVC
A general note: Quantitative high-throughput screening tests each substance at several concentrations.

Test [3] has the same target. Nature of the test: Rhodamine-PBP qHTS Assay for Modulators of WT P53-Induced Phosphatase 1 (WIP1) (AID 1347425). The essentials:
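WIP1 (5 nM final) was preincubated with compound for 1 hour at room temperature. It then dephosphorylated 10 uM VEPPL-pS-QETFS peptide in Tris-HCl pH 7.5 with 30 mM MgCl2. Released Pi was detected by 10 uM Rh-PBP fluorescence (ex 525/em 598 nm) read at 1-min intervals for 11 min, as delta f1 - f0.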

Inconclusive results are not listed. Entries that show only a call come without a potency. The source made the active and inactive calls. Calls come from the whole dose curve; as a rule, active = well fitted curve in the direction sought with a large enough effect; inconclusive = small, poorly fitted or top-dose-only effect, or another doubt; inactive = no such curve, though single readings can be large; an effect the other way counts as inactive or inconclusive.

For `Cc1ccc(O)c2ncccc12`, the Potency entry in test [1] and in test [2] was “inactive” each time. In test [3], the outcome was inactive.

Regarding `CN1CCN(C(c2ccccc2)c2ccccc2)CC1`, the Potency entry in test [1] and in test [2] was “inactive” throughout. Moreover, the compound was classed as inactive in test [3].

As to `CCN(CCCCOC(=O)c1ccc(OC)c(OC)c1)C(C)Cc1ccc(OC)cc1` (centres undefined), the Potency entry in test [1] was “inactive”. Further, in test [3], the call was inactive.

On to `CCC(C(=O)OCCN(CC)CC)c1ccccc1` (centres undefined), for which the Potency entry in test [1] and in test [2] was “inactive” each time. Further, the result in test [3] was inactive.

Regarding `Cc1c(C)n(Cc2ccccc2)c2ccc(C(=O)OCCN(C)C)cc12`, the Potency entry in test [1] is “inactive”. Also, in test [3], the outcome was inactive.

For the compound `N[C@H](Cc1c[nH]c2ccccc12)C(=O)O`, the Potency entry in test [1] and in test [2] was “inactive” in each case. In test [3], the compound was classed as inactive.

As to `COc1cc2c(cc1OC)C(=O)C(CC1CCN(Cc3ccccc3)CC1)C2` (centres undefined), in test [1], the Potency result is “inactive”. The call in test [3] was inactive.

As to `CCN(CC)C(=O)N1CCN(C)CC1`, the Potency result in test [1] and in test [2] was “inactive” each time. Besides, the outcome in test [3] was inactive.

Take `C[C@@H]1C[C@H]2[C@@H]3CCC4=CC(=O)C=C[C@]4(C)[C@@]3(F)[C@@H](O)C[C@]2(C)[C@H]1C(=O)CO`: the Potency entry in test [1] and in test [2] was “inactive” each time. For the same compound, the outcome in test [3] was inactive.

As to `CCCSS/C(CCO)=C(\C)N(C=O)Cc1cnc(C)nc1N`, the Potency entry in test [1] and in test [2] was “inactive” each time. For the same compound, the compound was called inactive in test [3].

`NC(CS)C(=O)O` (centres undefined): the Potency entry in test [1] and in test [2] was “inactive” throughout. Besides, the outcome in test [3] was inactive.

`CCOc1ccc2nc3cc(N)ccc3c(N)c2c1`: the Potency entry in test [1] and in test [2] was “inactive” throughout. For the same compound, the outcome in test [3] was inactive.

With `CCCC(=O)Nc1ccc(OCC(O)CNC(C)C)c(C(C)=O)c1` (centres undefined), the Potency entry in test [1] and in test [2] was “inactive” throughout. In test [3], the result was inactive.

Take `C[C@H](O)C(=O)Nc1c(I)c(C(=O)NC(CO)CO)c(I)c(C(=O)NC(CO)CO)c1I`: the Potency result in test [1] and in test [2] was “inactive” in each case. The call in test [3] was inactive.

For `O=C1[C@H]2CCCC[C@H]2C(=O)N1CCCCN1CCN(c2nsc3ccccc23)CC1`, the Potency entry in test [1] was “inactive”. For the same compound, the compound was called inactive in test [3].

Turning to `C[C@@H]1CN(CCCn2c3ccccc3c3ccccc32)C[C@H](C)N1`, the Potency result in test [1] and in test [2] was “inactive” in each case. The call in test [3] was inactive.

Take `O=C(OCC(O)CO)c1ccccc1Nc1ccnc2cc(Cl)ccc12` (centres undefined): the Potency entry in test [1] and in test [2] was “inactive” in each case. In test [3], the compound was classed as inactive.

For `CC(=O)c1ccc2c(c1)N(CCCN1CCC(CCO)CC1)c1ccccc1S2`, the Potency entry in test [1] and in test [2] was “inactive” in each case. For the same compound, in test [3], the call was inactive.

For `OC[C@@H](O)[C@@H](O[C@@H]1O[C@H](CO)[C@H](O)[C@H](O)[C@H]1O)[C@H](O)[C@@H](O)CO`, the Potency entry in test [1] and in test [2] was “inactive” in each case. Moreover, the outcome in test [3] was inactive.

For `CCOC(=O)[C@H](CCc1ccccc1)N[C@@H](C)C(=O)N1Cc2ccccc2C[C@H]1C(=O)O`, the Potency entry in test [1] and in test [2] was “inactive” throughout. Moreover, in test [3], the call was inactive.

`OC[C@H]1O[C@H](O[C@]2(CCl)O[C@H](CCl)[C@@H](O)[C@@H]2O)[C@H](O)[C@@H](O)[C@H]1Cl`: the Potency result in test [1] and in test [2] was “inactive” throughout. Moreover, in test [3], the result was inactive.

On to `Cc1c(C(N)=O)cc([N+](=O)[O-])cc1[N+](=O)[O-]`, for which the Potency entry in test [1] is “inactive”. Besides, the outcome in test [3] was inactive.

`Cc1cc(O)c(C(C)C)cc1Cl`: the Potency result in test [1] is “inactive”. For the same compound, in test [3], the result was inactive.

Turning to `NCCc1ccn[nH]1`, the Potency entry in test [1] is “inactive”. In addition, the outcome in test [3] was inactive.

In the case of `CCCCOc1ccc(OCCCN2CCOCC2)cc1`, in test [1], the Potency entry is “inactive”. Besides, the result in test [3] was inactive.

Turning to `CC(C)COC(=O)c1ccc(N)cc1`, the Potency entry in test [1] and in test [2] was “inactive” throughout. Besides, the compound was classed as inactive in test [3].

For the compound `Oc1ccc(Cl)c2cccnc12`, the Potency entry in test [1] and in test [2] was “inactive” in each case. Moreover, the outcome in test [3] was inactive.

Regarding `Cc1cccc(C)c1NC(=O)CN1CCN(CCCC(c2ccc(F)cc2)c2ccc(F)cc2)CC1`, the Potency entry in test [1] and in test [2] was “inactive” throughout. Also, the compound was called inactive in test [3].

`O=C(COc1ccc(Cl)cc1)N1CCN(Cc2ccc3c(c2)OCO3)CC1`: the Potency result in test [1] and in test [2] was “inactive” throughout. The outcome in test [3] was inactive.
